The results in this text go back to PubChem BioAssay (NCI).

This is part of a sample that, as a whole, favours compounds with a hit. Of some 83,000 tested, about 20% had one in any assay.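 How to read the values: 0–100, growth inhibition (40 = 60% inhibited); 0, no net growth; -100 to 0, cell death (-40 = 40% of starting cells died; -100 = all dead).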 Unmarked numbers belong to inactive results. The source made the active and inactive calls. The calls were made as follows: active = growth percent below 10; inactive = the rest.

Holding throughout (assay): NCI-60 one-dose screen, 48 h (100 = growth as untreated, 0 = no growth, -100 = all killed)
Holding throughout (settings): 10 µM

The subject of assay [1] is EKVX NSCLC.
Assay [2] concerns SN12C renal.
For assay [3], the system named is UO-31 renal.
Assay [4] concerns TK-10 renal.
Assay [5] concerns ACHN renal.
The subject of assay [6] is CAKI-1 renal.
For assay [7], the system named is A498 renal.
Assay [8] deals with CCRF-CEM leukemia.
Assay [9] concerns MOLT-4 leukemia.
Assay [10] relates to SR leukemia.

Consider `COc1ccc(/C(=C2\O[C@@H]([C@H]3COC(C)(C)O3)[C@H]3OC(C)(C)O[C@@H]23)c2cc(OC)c(OC)c(OC)c2)cc1O`, for which the growth was 90.2% in assay [1]; 57.7% in assay [2]; 49.1% in [3]; 109% in assay [4]; 44.7% in assay [5]; 93% in assay [6]. Moreover, the growth in [7] was 63.3%; in [8], 47.9%; in [9] it was 59.9%; in assay [10], 25.4%.

As for `Cc1ccc(NC(=O)CSc2nc3ccccc3c(=O)n2CCc2ccccc2)c(C(=O)O)c1`, the growth was 73.4% in [1]; 96.6% in assay [2]; 78.5% in assay [3]; 117% in assay [4]; 91.1% in assay [5]; 81.5% in assay [6]. The growth in assay [7] was 87%.

For the molecule `CN1CC[C@@H](c2c(O)cc(O)c3c(=O)cc(-c4ccccc4Cl)oc23)[C@@H](O)C1`, the growth is 9.74% (active) in assay [1]; 26.8% in [2]; -5.67% (active) in assay [3]; 0.554% (active) in [4]; -14.1% (active) in assay [5]; 5.1% (active) in assay [6]. Also, the growth in [7] was -40.8% (active); in assay [8], -9.53% (active); in assay [9], -6.09% (active); in assay [10] it was -4.82% (active).

Turning to `Nc1ccc2cc(S(=O)(=O)O)cc(O)c2c1N=Nc1ccc(F)cc1`, the growth in assay [1] is 107%; in [2], 112%; in [3] it was 51.3%; in assay [4] it was 123%; in [5] it was 99.7%; in [6], 108%. Moreover, the growth in assay [7] was 129%; in assay [8], 106%; in assay [9] it was 99.8%.

With `CCCCCCCCCCCCCCCCN(C(C)c1ccccc1)S(=O)(=O)c1ccc(OC)c(N)c1` (stereo unspecified), the growth in assay [1] is 114%; in assay [2], 118%; in [3], 89.2%; in assay [4] it was 122%; in [5] it was 106%; in assay [6] it was 96.5%. The growth in assay [7] was 123%; in assay [8] it was 97.5%; in assay [9] it was 98.8%; in [10], 94.2%.

For `COc1cc(/C=C2\Oc3cc(OCC(=O)c4ccccc4)ccc3C2=O)cc(OC)c1OC`, the growth in [1] is 108%; in [2], 109%; in assay [3], 67.6%; in assay [4], 151%; in assay [5], 89.6%; in [6] it was 119%. For the same molecule, the growth in assay [7] was 105%; in assay [8], 73.2%; in assay [9], 91%.

For the molecule `COc1cc(C)ccc1C(=O)c1ccc(C)cc1OC`, the growth is 31.2% in assay [1]; 43.2% in [2]; 31.4% in [3]; 38.3% in assay [4]; 60.8% in assay [5]; 23.4% in [6]. In addition, the growth in assay [7] was -4.5% (active); in assay [8], 14.4%; in assay [9] it was 32.3%; in assay [10], -10.2% (active).

On to `C=C(C(=O)c1ccccc1)C(NC(C)(C)C)c1ccccc1` (stereo unspecified), for which the growth in [1] is 52.3%; in assay [2], 2.42% (active); in assay [3] it was -51.7% (active); in assay [4], 9.63% (active); in assay [5], -59.4% (active); in assay [6], 6.9% (active). In addition, the growth was 94.1% in assay [7], 5.75% (active) in assay [8] and 4.36% (active) in [9].

For `CN1c2ccccc2[C@]2(Cc3ccccc3)Cc3ccccc3N[C@H]12`, the growth in assay [1] is 114%; in assay [2] it was 109%; in assay [3] it was 73.4%; in assay [4], 114%; in [5] it was 103%; in assay [6] it was 112%. Also, the growth in assay [7] is 113%; in [8], 92.2%; in [9], 90.2%; in assay [10], 91.2%.

On to `COC(=O)c1c(-c2ccccc2)csc1NC(=O)c1c(-c2ccccc2)noc1C`, for which the growth was 58.7% in assay [1]; 44.8% in assay [2]; 26% in assay [3]; 55.9% in assay [4]; 31.5% in [5]; 6.32% (active) in assay [6]. Moreover, the growth in [7] is 67.8%; in assay [8], 35%; in assay [9], 15.9%; in assay [10] it was -17.2% (active).

Take `CCCCN(CCCC)c1cc(C(=O)CCCCCN)c2ccccc2n1`: the growth is 24% in [1]; 89.7% in assay [2]; -21.9% (active) in assay [3]; 82.6% in assay [4]; 85.5% in assay [5]; -45.4% (active) in [6]. Also, the growth is 72.6% in assay [7], -70.4% (active) in assay [8], -61.5% (active) in assay [9] and -69.3% (active) in assay [10].

With `CN1CCCNc2c(c(=O)c2=O)NCCCN(C)CCCNc2c(c(=O)c2=O)NCCCN(C)CCCNc2c(c(=O)c2=O)NCCCN(C)CCCNc2c(c(=O)c2=O)NCCCN(C)CCCNc2c(c(=O)c2=O)NCCCN(C)CCCNc2c(c(=O)c2=O)NCCCN(C)CCCNc2c(c(=O)c2=O)NCCC1`, the growth in assay [1] is 61.7%; in [2], 33.3%; in assay [3], 17.2%; in assay [4] it was 27.1%; in [5], 43.3%; in assay [6] it was 54.1%. The growth in assay [7] is 72.5%.

Regarding `COc1ccc2c(c1)C(=O)c1c-2c(OCCN(C)C)nc2cc(OC)c(OC)cc12`, the growth in assay [1] was 93.9%; in [2], 51.9%; in assay [3] it was 46.8%; in [4], 64.2%; in assay [5], 38.3%; in assay [6] it was 81%. In addition, the growth in assay [7] is 102%; in assay [8] it was 28.2%; in assay [9], 11.6%.

For the molecule `CN(C)CCN1C(=O)c2cccc3c(-c4ccc5ncn(C6CCCCC6)c5c4)ccc(c23)C1=O`, the growth in [1] is 29.8%; in [2] it was 19.3%; in assay [3], 2.42% (active); in assay [4], 26.7%; in [5] it was 13.8%; in assay [6], 25%. Moreover, the growth is 4.69% (active) in [7] and 15.4% in assay [8].

`CCCCCCCCCCCCCC[n+]1ccc(C(N)=O)cc1`: the growth is 1.08% (active) in [1]; 8.7% (active) in assay [2]; 50.7% in assay [3]; -65.2% (active) in [4]; 65.6% in assay [5]; 15.6% in [6]. In addition, the results for the growth in assay [7], in assay [8] and in [9] were 52.3%, 2.78% (active) and -34.8% (active), respectively.

As for `Cc1nc2ccc(CN(C)c3ccc(C(=O)N[C@@H](CCC(=O)O)C(=O)O)s3)cc2c(=O)[nH]1`, the growth in assay [1] is 72.9%; in [2], 47.7%; in assay [3], 39.9%; in [4], 48.6%; in assay [5], 34.1%; in assay [6], 28.5%. Also, the growth in [7] was 21.5%; in [8], 33.1%; in [9], 26.2%; in assay [10], 44.6%.

In the case of `CCN(CC)CCSCCCNc1c2ccc(Cl)cc2nc2ccc(OC)cc12`, the growth in assay [1] was -20.2% (active); in assay [2] it was -32% (active); in assay [3], -29.1% (active); in assay [4], -4.3% (active); in [5], -78.3% (active); in assay [6], -22.8% (active). Moreover, the growth in [7] was -77.7% (active); in assay [8], -20.4% (active); in [9], -19.9% (active); in assay [10] it was -19.8% (active).

For `CC(C)(C)NC/C(=C\c1ccccc1)C(=O)c1ccccc1`, the growth is 24.7% in assay [1]; -45.8% (active) in assay [2]; -83.3% (active) in assay [3]; 0.816% (active) in assay [4]; -50.9% (active) in assay [5]; -7.54% (active) in assay [6]. The growth was 64.4% in [7], 10.7% in [8], 10.3% in assay [9] and -1.67% (active) in assay [10].

Turning to `COc1cc(-c2nc(-c3nnc(-c4ccccc4Cl)o3)c3ccccn23)cc(OC)c1OC`, the growth in [1] is 92.2%; in assay [2], 82.9%; in assay [3], 67.6%; in [4] it was 106%; in assay [5], 68.3%; in assay [6], 86.2%. Moreover, the growth in assay [7] is 84.3%; in [8], 51.4%; in [9], 56.3%; in assay [10], 72.2%.

For `CCCC1(CC(=O)O)OCCc2c1[nH]c1ccccc21` (stereo unspecified), the growth in assay [1] was 120%; in assay [2], 98%; in assay [3] it was 86.4%; in [4], 113%; in [5], 111%; in assay [6], 91%. Moreover, the growth is 106% in assay [7], 94.1% in [8], 87.3% in [9] and 84% in [10].

As for `COc1cc(NC(=O)CSc2nc3ccccc3c(=O)n2CCc2ccccc2)cc(OC)c1OC`, the growth in [1] is 65.3%; in assay [2] it was 25.9%; in assay [3], -63.2% (active); in assay [4], -2.38% (active); in assay [5], -41.6% (active); in assay [6], 45.4%. Besides, in assay [7], the growth is -21.8% (active).

With `CSc1cc(SC)ncn1`, the growth was 107% in assay [1]; 94.4% in assay [2]; 86.7% in assay [3]; 94% in assay [4]; 107% in assay [5]; 106% in assay [6]. Moreover, the growth in assay [7] is 98.8%; in assay [8] it was 94%; in [9], 105%; in assay [10], 98.2%.

For `O=C(O)C(SC(C(=O)O)c1ccccc1)c1ccccc1` (stereo unspecified), the growth in assay [1] is 104%; in assay [2], 99.9%; in assay [3], 87.6%; in [4], 106%; in assay [5] it was 104%; in assay [6] it was 91.8%. For the same molecule, the growth is 107% in assay [7], 97.8% in assay [8], 103% in assay [9] and 101% in assay [10].

Turning to `COc1ccc2c(c1)N(CCO)C1=C(C(=O)OC1)C2c1ccc(OC)c(OC)c1` (stereo unspecified), the growth is 67% in assay [1]; 60.8% in assay [2]; 60.9% in [3]; 59.3% in assay [4]; 43.7% in [5]; 52.3% in [6]. The growth in assay [7] was 14.9%; in assay [8], 34.2%; in assay [9], 43.4%; in [10], 21%.

Consider `COc1ccc2nc3cc(Cl)ccc3c(NCCNCC(C)O)c2c1` (stereo unspecified), for which the growth was 38.1% in assay [1]; 27.3% in assay [2]; 32.4% in assay [3]; -15.6% (active) in assay [4]; 22.6% in assay [5]; 47.6% in [6]. Also, the growth in assay [7] is 37%; in assay [8], 19.3%; in assay [9] it was 11.7%.

Regarding `N=c1c2c(-c3ccccc3)c(-c3ccccc3)n(Cc3ccccc3)c2ncn1CCCO`, the growth in assay [1] was 36.5%; in assay [2] it was 40.3%; in assay [3], -0.199% (active); in assay [4], 35.4%; in [5], 26.1%; in assay [6] it was 13.9%. The growth was 17.6% in assay [7], 28.9% in assay [8], -10.9% (active) in [9] and -33.5% (active) in assay [10].

On to `O=C(CCCCCCC(=O)Nc1cccnc1)NO`, for which the growth was 96.7% in assay [1]; 71.2% in assay [2]; 30.3% in assay [3]; 41% in [4]; 65.7% in assay [5]; 46.6% in [6]. In addition, the values for the growth in assay [7], in assay [8] and in [9] were 42.9%, 2% (active) and 16.9%, respectively.

`c1ccc2c(c1)oc1c3c(ccc12)NCCC3`: the growth in assay [1] was 59.5%; in assay [2], 87.4%; in assay [3], 65.9%; in assay [4], 135%; in assay [5], 101%; in assay [6], 97.4%. The results for the growth in assay [7], in [8] and in assay [9] were 77.3%, 96% and 97.5%, respectively.

In the case of `Clc1ccccc1N=Cc1ccc2c(c1)OCO2`, the growth was 99.7% in assay [1]; 92% in assay [2]; 80% in [3]; 107% in assay [4]; 111% in assay [5]; 93.6% in [6]. Further, the growth in assay [7] is 102%; in assay [8] it was 88.8%; in [9], 87.9%; in [10], 89%.
